Screens as filed in PubChem.
PfHsp90 yeast 2 – growth inhibition of yeast expressing Plasmodium Hsp90. inhibition, % at 9.4 µM. 0.32% of 310,000 active. S. cerevisiae expressing PfHsp90, BacTiter-Glo ATP, 48 h; yeast lacking PDR1 and PDR3 efflux regulators. AID 504621;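 active = every replicate shows inhibition above about 80%, whatever the replicate mean, limit read from the data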
tim23-1 inh – growth inhibitors of tim23-1 mutant yeast; S. cerevisiae tim23-1 growth, BacTiter-Glo luminescence, 24 h; inhibition, % at 20 µM; 1.3% of 330,000 active; AID 463212;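 active = growth inhibition of the mutant yeast at or above 50%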;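 note: temperature-sensitive mutant grown at 25 °C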
Rce1 inhib – inhibitors of yeast Ras-converting enzyme | yeast membranes, quenched prenylated peptide cleavage fluorescence | calls only | 0.27% of 290,000 active;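 active = fall in fluorescence gain of 50% or more versus controls, with final raw signal at or below 3038400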
Target sequence (Q03530 whole entry, looked up): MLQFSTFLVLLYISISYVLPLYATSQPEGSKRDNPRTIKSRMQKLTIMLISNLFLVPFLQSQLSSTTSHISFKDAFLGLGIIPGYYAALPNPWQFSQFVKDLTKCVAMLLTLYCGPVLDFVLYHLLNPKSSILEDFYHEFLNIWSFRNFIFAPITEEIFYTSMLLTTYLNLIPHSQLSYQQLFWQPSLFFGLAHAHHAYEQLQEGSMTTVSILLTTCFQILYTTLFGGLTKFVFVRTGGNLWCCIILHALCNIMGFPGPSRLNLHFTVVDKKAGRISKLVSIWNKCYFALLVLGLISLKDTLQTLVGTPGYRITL
TIM10 inh – inhibits growth of TIM10 yeast strain; S. cerevisiae TIM10 strain growth, BacTiter-Glo luminescence, 24 h; inhibition, % at 10 µM; 1.4% of 330,000 active; AID 463195;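 active = inhibition of 40% or more at the single tested concentration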;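 note: wild-type TIM10 isogenic control strain grown at permissive 25 °C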
tim10-1 inh – inhibits growth of tim10-1 mutant yeast; S. cerevisiae tim10-1 ts strain growth, BacTiter-Glo, 24 h; inhibition, % at 20 µM; 2.2% of 330,000 active; AID 463190;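 active = inhibition of at least 40%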;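 note: mutant grown at 25 °C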
tim23-1 conf – confirmation of tim23-1 mutant yeast growth inhibitors; shares compounds with tim23-1 inh; S. cerevisiae tim23-1 growth, BacTiter-Glo luminescence, 24 h; inhibition, % at 20 µM; 83% of 4,400 active; AID 463218;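 active = inhibition above about 39% in either of two replicate wells at 20 µM, limit read from the data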;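 note: temperature-sensitive tim23-1 mutant grown at 25 °C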
Numbers stand for hits; 0 = inactive; - = not tested or not shown. Rows were chosen to be rich in hits. Some 3.7% of all compounds tested hit in one or more screens of this group.

SMILES	PfHsp90 yeast 2	tim23-1 inh	Rce1 inhib	TIM10 inh	tim10-1 inh	tim23-1 conf
CC(NC(=S)NC(=O)c1cccs1)c1ccccc1 (stereo not given)	0	52	-	0	0	45
Brc1ccc(CSc2nnc(-c3ccco3)o2)cc1	0	0	0	0	0	-
CC(C)CCNC(=O)C(=O)NCC1OCCCN1S(=O)(=O)c1cccs1 (stereo not given)	0	0	0	0	0	-
CCCc1cc(=O)oc2cc(C)c(CN3CCCC3)c(O)c12	-	59	0	0	0	58
CC(=O)NC1=NN(C(C)=O)C(c2sccc2C)S1 (stereo not given)	0	0	0	0	0	-
c1ccc(-c2cn3nc(-c4ccccc4)sc3n2)cc1	0	0	0	0	0	-
COC(=O)Nc1ccc2c(c1)Nc1ccccc1CC2	0	66	0	0	0	42
N/C(=N\OC(=O)Cc1ccc(-c2ccccc2)cc1)c1cccc([N+](=O)[O-])c1	-	0	0	0	0	-
Cc1cc(NC2CCCC2)n2ncc(-c3ccccc3)c2n1	0	50	0	0	0	0
Cc1cccc(C)c1NC(=O)NC1(C(=O)N2CCCCC2)CCCCC1	0	0	0	0	0	-
Cc1ccc(CN2[C@@H](CC3CCCCC3)COCCS2(=O)=O)cc1	0	0	0	0	0	-
CCCn1nc(NC(=O)c2cccs2)c2cc3ccc(C)cc3nc21	0	0	0	0	0	-
CCC(C)(C)C1CCc2[nH]nc(C(=O)NC(C)C)c2C1 (stereo not given)	0	53.4	-	0	0	53.0
COc1cccc(N=Nc2c(N)[nH]n3c(=O)cc(-c4ccccc4)nc23)c1	0	0	0	0	0	-
Cc1cccc(NC(=S)N/N=C/c2c[nH]c3ccccc23)c1	0	64	0	0	0	0
COc1ccc(C2C3=C(CCCC3=O)Nc3nc(C(F)(F)F)nn32)c(OC)c1OC (stereo not given)	0	0	0	0	0	-
O=C(Nc1nccs1)c1ccc(Br)s1	0	64	0	0	0	52
O=C(c1ccco1)N1CCN(C(=O)c2ccc(-c3ccccc3Cl)o2)CC1	0	0	-	0	0	-
CC(C)Oc1cccc(C(=O)NC(=S)Nc2ccccc2)c1	0	51	0	0	0	0
COC(=O)[C@]1(C)CCC[C@@]2(C)C3CC[C@@]4(C)C[C@]3(CCC21)CC4=NO (stereo not given in full)	0	52	-	0	0	46
NS(=O)(=O)c1cccc(Nc2nc3ccccc3nc2NS(=O)(=O)c2ccc(Cl)cc2)c1	0	0	-	0	0	-
COc1cc(C2Nc3cccc4cccc(c34)N2)cc(OC)c1O	0	0	-	0	0	-
OC[C@@H]1[C@@H](c2ccc(Cl)cc2)C(c2ccc(F)cc2)=NN1c1ccccc1	0	56	-	0	0	0
CCCCCCn1c(=O)c(-c2ccccc2)c(O)c2ccccc21	-	50	0	0	0	44
CCc1cccc(NC2c3ccccc3C(=O)N2c2cccnc2)c1 (stereo not given)	0	0	0	0	0	-
SMILES	PfHsp90 yeast 2	tim23-1 inh	Rce1 inhib	TIM10 inh	tim10-1 inh	tim23-1 conf
Nc1nonc1-n1nnc(C(=O)N/N=C/c2ccoc2)c1-c1ccccc1	0	0	0	0	0	-
CC1=NN(c2ccc(C)c(C)c2)C(=O)/C1=C\C=C\c1ccc([N+](=O)[O-])o1	0	50	-	0	0	0
CCc1ccc2nc(N(CCN(C)C)C(=O)c3ccc4ccccc4c3)sc2c1	0	0	0	0	0	-
Oc1cccc(/C=N/Nc2cccc3cccnc23)c1	0	53	0	0	0	63
CC1CCC/C(=C\Nc2ccc3c(c2)OCO3)C1=O (stereo not given)	-	0	0	0	0	-
Cn1c(N=Nc2ccccc2)nc2ccccc21	0	0	0	0	0	-
C[C@H]1CCC(=O)N([C@H](CN=[N+]=[N-])Cc2ccccc2)CC1	0	0	0	0	0	-
O=C(NCCc1c[nH]c2ccccc12)/C(=C\c1ccco1)NC(=O)c1ccco1	0	94	0	0	0	0
COc1cccc(COC(=O)C2CCN(S(=O)(=O)c3ccc(F)cc3)CC2)c1OC	-	0	-	0	0	-
Cc1cc(C)cc(N(CCC#N)C(=O)CSc2n[nH]c(N)n2)c1	0	0	0	0	0	-
O=C(Nc1ccc(Cl)cc1Cl)c1cc2ccccc2o1	0	0	0	0	0	-
COC(=O)c1c(NS(=O)(=O)Cc2ccccc2)sc2c1CCCC2	0	57.6	0	0	0	51.7
